An excerpt weighted towards active compounds, which were near 4.1% of everything screened.
DAX1 inh-1: DAX1 (NR0B1) inhibitors, primary screen, cell-based, HEK293, Gal4-DAX1, luciferase luminescence; Nuclear receptor subfamily 0 group B member 1 (Homo sapiens), P51843; HEK293 Gal4-DAX1 luciferase reporter; inhibition, % at 6.75 µM; actives 0.99% (n = 340,000); AID 504766, 2011;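 active = inhibition above the mean over all tested compounds plus 3 SD, cut at about 4.2% in these data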;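 note: inhibition shows as a rise in luminescence from relieved DAX1 repression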
Target sequence (P51843 207-470 limits assumed): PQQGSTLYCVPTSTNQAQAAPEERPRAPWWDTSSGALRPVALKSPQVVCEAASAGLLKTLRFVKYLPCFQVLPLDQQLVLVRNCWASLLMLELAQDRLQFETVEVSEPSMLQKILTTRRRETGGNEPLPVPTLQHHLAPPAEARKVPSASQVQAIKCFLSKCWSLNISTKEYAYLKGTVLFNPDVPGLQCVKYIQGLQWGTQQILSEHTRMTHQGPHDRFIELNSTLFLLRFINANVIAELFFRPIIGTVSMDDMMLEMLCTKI
DAX1 inh-2: DAX1 (NR0B1) inhibitors on StAR promoter, primary screen, cell-based, luminescence, SF-1 (NR5A1), full-length DAX-1 | AID 652010, 2013 | HEK293T StAR-luciferase reporter, SF-1/DAX-1 repression relief | actives 1.1% (n = 370,000) | inhibition, % at 6.8 µM;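 active = inhibition above the mean over all tested compounds plus 3 SD, cut at about 3.6% in these data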;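 note: higher inhibition means more luminescence from relief of DAX-1 repression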
hcDAF-12 act: H. contortus DAF-12 nuclear receptor activators, primary screen, cell-based, luminescence, HEK293, lit1-tk-luc reporter. AID 652067, 2013. actives 1.4% (n = 370,000). HEK293 hcDAF-12 lit1-tk-luc reporter; 0% DMSO, 100% Δ7-dafachronic acid. activation, % at 6.8 µM;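 active = activation above the mean of all tested compounds plus 3 SD, cut at about 5.5% in these data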
hgDAF-12 ag: H. glycines DAF-12 receptor agonists, primary screen, cell-based, luminescence, HEK293, GAL4 fusion, UAS-luciferase | HEK293 GAL4-hgDAF12 UAS-luciferase reporter, agonist luminescence; normalized to butyrate control | activation, % at 6.8 µM | actives 1.8% (n = 370,000);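 active = activation above a cutoff set at the mean of all screened compounds plus 3 SD, cut at about 10% in these data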
ssDAF-12 act: S. stercoralis DAF-12 nuclear receptor activators, primary screen, cell-based, luminescence, HEK293, GRIP1 co-expression, lit1-tk-luc; actives 1% (n = 370,000); Nuclear hormone receptor DAF-12 (Strongyloides stercoralis); HEK293 ssDAF-12/GRIP1 lit1-tk-luc reporter; % of 3 µM dafachronic acid response; activation, % at 6.8 µM;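 active = activation above the mean over all tested compounds plus 3 SD, cut at about 0.9% in these data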
DAX1 conf: DAX1 (NR0B1) inhibitors relieving SF-1 repression, confirmation, cell-based, luminescence, HEK293T, full-length DAX-1, SF-1 activated StAR promoter. shares compounds with DAX1 inh-2. HEK293T StAR-promoter luciferase reporter, SF-1/DAX-1 repression. inhibition, % at 6.8 µM. actives 87% (n = 2,400). AID 652134, 2013;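 active = inhibition above the average of every tested compound plus 3 SD, cut at about 3.8% in these data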
SF1 mutant ctr: StAR reporter signal changes without DAX1, counter-screen for DAX1 inhibitor project, cell-based, luminescence, AF-2 mutant SF-1, transactivation; inhibition, % at 6.8 µM; actives 78% (n = 2,400); HEK293 StAR-luciferase, SF-1 AF2 mutant; shares compounds with DAX1 inh-2;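 active = inhibition above the mean of all tested compounds plus 3 SD, cut at about 3% in these data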
LXRb hcDAF ctr: LXR agonists, Gal4 luciferase reporter, confirmation, counter-screen for hcDAF-12 agonist project, cell-based, luminescence, HEK293, H. contortus campaign; shares compounds with hcDAF-12 act; HEK293 Gal4-LXR tk-luc reporter, 24 h; normalized: DMSO 0%, positive control 100%; activation, % at 6.8 µM; 3,400 tested, under 10 active; AID 743027, 2013;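 active = mean percent activation of the reporter above a cutoff set as the average over tested compounds plus their standard deviation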
hcDAF12 ag: H. contortus DAF-12 receptor agonists, confirmation, cell-based, luminescence, HEK293, lit1-tk-luc, triplicate; shares compounds with hcDAF-12 act; HEK293 hcDAF-12 lit1-tk-luc reporter; % of Δ7-dafachronic acid response; activation, % at 6.8 µM; actives 61% (n = 3,400);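 active = mean activation across triplicate tests above the threshold derived from the earlier primary screen, cut at about 5.5% in these data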
Hits are given with their value; - = inactive; . = no result given.

SMILES	DAX1 inh-1	DAX1 inh-2	hcDAF-12 act	hgDAF-12 ag	ssDAF-12 act	DAX1 conf	SF1 mutant ctr	others
O=C(Nc1ccc2ccccc2c1)c1cccc2ccccc12	-	-	-	-	-	.	.
COc1ccc(C(=O)/C=C2\Sc3ccccc3N2C)cc1	.	5.7	19	28	5.9	16	9.8	LXRb hcDAF ctr=-;hcDAF12 ag=18
Cc1ccc2oc(C(=O)N3CCCCCC3)c(C)c2c1	-	5.3	-	-	-	5.2	3.5
COCc1cc(C)n(CC(=O)Nc2cc(C)cc(C)c2)c(=O)c1C#N	-	-	-	-	-	.	.
C=CCCC1CN(Cc2ccc(OC)cc2)S(=O)(=O)c2c(cccc2N(C)S(=O)(=O)c2ccc(C)cc2)O1 (stereo unspecified)	.	-	-	-	-	.	.
Cc1ccnc(NC(=O)CC(NC(=O)c2ccccc2Cl)c2ccccc2)c1 (stereo unspecified)	-	6.1	-	11	-	7.0	7.0
Nc1[nH]c(C(=O)c2ccccc2)c(-c2cccc(C(F)(F)F)c2)c1C(=O)c1c[nH]c2ccccc12	.	-	-	-	-	.	.
COC(=O)C1=C(C)N(C)C(=NCc2ccccc2)NC1c1cccc(Cl)c1 (stereo unspecified)	.	-	-	-	-	.	.
COc1ccc2sc(NCc3ccccc3)nc2c1	-	6.5	7.1	-	-	7.1	6.6	LXRb hcDAF ctr=-;hcDAF12 ag=-
CN1C2=N[C@@H](c3ccccc3)CC(=O)N2/C(=C\c2ccccc2)[C@H]1c1ccccc1	.	.	-	-	-	.	.
O=C(CN1C(=O)CSCC1=O)Nc1ccc2c(c1)OCO2	-	-	-	-	-	.	.
Nc1ccccc1C=C1Cc2ccccc2C1=O	-	7.7	13	22	3.2	17	7.4	LXRb hcDAF ctr=-;hcDAF12 ag=11
Cc1ccnc(NC(=O)/C=C/c2ccccc2Cl)c1	-	5.3	8.9	13	1.4	8.6	4.7	LXRb hcDAF ctr=-;hcDAF12 ag=9.3
COC(=O)C[C@H]1CC[C@@H]2[C@H](COc3ccc(NC(=O)c4cnccn4)cc3C(=O)N2C)O1	.	-	-	-	-	.	.
CCOC(=O)c1cn(Cc2ccc(Br)cc2)nn1	-	-	-	-	-	.	.
Oc1ccccc1-c1cc(-c2ccccc2)no1	-	6.2	22	15	4.8	20	14	LXRb hcDAF ctr=-;hcDAF12 ag=19
Nc1[nH]n(-c2ccccc2)c(=O)c1N=Nc1ccc2c(c1)OCCO2	-	5.0	9.4	15	2.1	13	6.0	LXRb hcDAF ctr=-;hcDAF12 ag=12
COc1ccc(Cn2cc(CN3CC(N4CCN(C5CCN(C)CC5)CC4)CS3(=O)=O)nn2)cc1 (stereo unspecified)	.	7.6	-	-	-	-	-
C=CCn1c(C)cc(C(=O)COc2ncnc3sccc23)c1C	-	5.2	6.3	10.9	-	13.8	6.5
Cc1cc(C)cc(C(=O)OCCCN(C)C2CN(Cc3cn(Cc4ccccc4C(F)(F)F)nn3)S(=O)(=O)C2)c1 (stereo unspecified)	.	-	-	-	-	.	.
O=C(Nc1ccccc1)Nc1ccc(C(=O)N2CCCC2)cc1	-	4.9	8.8	17	-	13	7.5	LXRb hcDAF ctr=-;hcDAF12 ag=6.9
Cc1cccnc1Nc1nc(-c2ccc(O)cc2O)cs1	-	-	-	-	-	.	.
COc1ccc(C(=O)NCCS(=O)(=O)NCCc2ccccc2)cc1	-	4.8	-	-	-	3.8	-
COC(=O)c1cc(-c2ccc(C)c(C)c2)c(=O)n2c1CCC2	.	-	-	-	-	.	.
Cc1ccc2c(c1)Cc1nc3ccccc3nc1-2	-	7.4	17	20	2.8	14	8.5	LXRb hcDAF ctr=-;hcDAF12 ag=15
SMILES	DAX1 inh-1	DAX1 inh-2	hcDAF-12 act	hgDAF-12 ag	ssDAF-12 act	DAX1 conf	SF1 mutant ctr	others
O=C(c1c(Cl)nc2sccn12)N(C(=O)c1c(Cl)nc2sccn12)c1ccc(Cl)cn1	-	5.4	7.9	-	1.2	11	3.0	LXRb hcDAF ctr=-;hcDAF12 ag=11
Cc1ccccc1-c1nc(-c2ccccn2)no1	-	-	-	-	-	.	.
OC(c1ccccc1)(c1ccccc1)C1CCN(CCCNc2ccccc2F)CC1	.	-	-	-	-	.	.
Cc1cc(C)cc(C(=O)OCCN(C)C2CN(Cc3cn(Cc4ccc([N+](=O)[O-])cc4)nn3)S(=O)(=O)C2)c1 (stereo unspecified)	.	-	-	-	-	.	.
O=C(Nc1ccccn1)c1sc2cccc(F)c2c1Cl	-	8.4	14.3	18.7	1.1	8.5	-	LXRb hcDAF ctr=-;hcDAF12 ag=17.9
CC1CC(C)CN(C(=O)c2ccc3ccccc3c2)C1 (stereo unspecified)	-	-	-	-	-	.	.
O=c1[nH]n(-c2ccccc2)c(=O)c(Cl)c1Cl	-	.	.	.	.	.	.
Nc1ccc(C(=O)Nc2nccs2)cc1	-	4.8	-	-	-	5.1	4.7
O=C(NCC(=O)N1CCN(c2ncccn2)CC1)c1ccc(F)cc1	-	-	-	-	-	.	.
COC(=O)C1(C(=O)OC)C[C@H](/C=C/c2ccccc2)N(Cc2ccccc2OC)[C@@H]1c1cccc(Br)c1	.	-	-	-	-	.	.
CN(C)/C=C1\C(=O)Oc2ccccc2C1=O	.	-	-	-	-	.	.
CCOC(=O)[C@]12CCCCC/C=C\1N(Cc1ccc(OC)cc1)C(=O)[C@H]2CC(=O)NCCCOC	.	5.2	-	-	-	-	-
COc1ccccc1C(=O)N/N=C(\C)CC(=O)Nc1ccccc1NC(C)=O	-	-	-	-	-	.	.
O=C1C(=NO)CCCc2ccccc21	-	-	-	-	-	.	.
CC1(C)Nc2ccccc2C(=O)N1c1ccc(Br)cc1	9.2	-	6.8	13	3.0	.	.	LXRb hcDAF ctr=-;hcDAF12 ag=-
COc1ccccc1NC(=S)N/N=C/c1cccc(C)c1	-	-	-	-	-	.	.
CC(C)(C)c1ccc(C(=O)Nc2cnccn2)cc1	-	5.3	6.7	-	-	14	7.3	LXRb hcDAF ctr=-;hcDAF12 ag=-

Screens: PubChem, The Scripps Research Institute Molecular Screening Center
